Screen size: about 48,000 compounds; about 13,000 (27%) showed an effect of 50% or more. The list shows a part of the results.
Test system: Wolbachia pipientis
Assay: Anti-Wolbachia Cell-Based Screen
Format: functional
Parameters: scale not given: in the data most compounds retested in dose-response had high values
Conditions: 5 µM

Row | SMILES | Percent Effect [%]
1 | COc1cccnc1NC(=O)COc1c(C)cccc1C | -5.049
2 | NC(=O)N1CCCN(C(=O)Nc2cc(-n3cccc3)ccc2F)CC1 | -14.58
3 | Cc1ccn(CC(=O)N2CC[C@@H](c3ccc4ccccc4c3)[C@H](O)C2)n1 | 0.6829
4 | N#Cc1ccc(N2CCCC3(CCC(=O)N3CC3CC3)CC2)nc1.O=C(O)C(F)(F)F (stereo unspecified) | 105.4
5 | Cc1n[nH]cc1C(=O)N1CCCC(c2cccc(-n3ccnc3)n2)C1 (stereo unspecified) | 117.2
6 | Cc1nc(CN2CCCN(CCOc3cccc(C#N)c3)CC2)no1 | 11.38
7 | CCN(CC)c1ccc(C(=O)NCc2cccnc2-n2cncn2)cn1 | 14.25
8 | CCC(NC(=O)C1CCN(S(=O)(=O)N(C)C)CC1)c1ccc(C)c(C)c1 (stereo unspecified) | -8.706
9 | CC(C)c1nnc(CN2CCCC2C(=O)OCc2ccccc2)o1 (stereo unspecified) | 4.736
10 | Cc1c(C(=O)N2CCCN(S(C)(=O)=O)CC2)cnn1C | 116.6
11 | CNC(=O)[C@@]12CCC3(CCN(C(C)=O)CC3)[C@@H]1CN(S(C)(=O)=O)C2 | -0.1611
12 | CCOc1ccccc1N1CCN(C(=O)NCc2cc[nH]n2)CC1 | 100.3
13 | CCC(=O)NC(c1ccc(C)cc1)c1cccc(S(C)(=O)=O)c1 (stereo unspecified) | 96.25
14 | Cc1cccc(S(=O)(=O)NC2CCN(CC(F)(F)F)C2)c1 (stereo unspecified) | -3.118
15 | Cc1ccc2c(c1)OCCCC2NCc1nnc2n1CCCCC2 (stereo unspecified) | -3.349
16 | O=C(CCc1ccccn1)NC1CCCN(C2Cc3ccccc3C2)C1 (stereo unspecified) | 4.048
17 | O=C(c1ccncc1)N1CC[C@@H](O)[C@@H](O)[C@H](N2CCC(F)(F)CC2)C1 | 113.1
18 | CCCn1cnnc1CNC(=O)CC1C(=O)NCCN1C(C)C (stereo unspecified) | -4.75
19 | COCCN(C)CCN1CC2(CCN(C(=O)C3CCOC3)CC2)OC1=O (stereo unspecified) | -2.366
20 | CS(=O)(=O)N1CCCCC12CCN(c1nncs1)CC2 | -20.36
21 | CN(C)CCCN1CC2(CCN(C(=O)C3(C)CCCCO3)CC2)OC1=O (stereo unspecified) | 3.267
22 | CS(=O)(=O)N1C[C@@H]2COC[C@]2(CN2CCOCC2)C1.O=C(O)C(F)(F)F | 2.768
23 | CCCc1nc(CN(C)CCOc2ccccc2)cs1 | -8.28
24 | CNC(=O)C1(C)CN(c2nnc(C)c3ccccc23)CCO1 (stereo unspecified) | 101.8
25 | COCCC(=O)N1CCN(CCN(C)C)c2ncccc2C1 | 4.239
26 | COC(=O)N1CCC(Nc2cccc(F)c2C(C)=O)C1 (stereo unspecified) | 18.09

Row | SMILES | Percent Effect [%]
27 | O=C(c1ccccn1)N1CCN(c2ccc(-n3cccc3)nn2)CC1 | 9.922
28 | Cc1cccc(C)c1CCNC(=O)N1CCCC2(C1)OCCO2 | -0.05309
29 | COc1ncccc1NC(=O)N(Cc1ccc(C)o1)C1CC1 | -9.414
30 | COc1ccc(C(=O)N2C[C@@H](C(=O)O)[C@H](c3ccccc3C)C2)c(O)c1 | -2.704
31 | Cc1nc(N2CCOc3ccc(CO)cc3C2)c2c(C)noc2n1 | -4.645
32 | Cc1noc(CCCC(=O)Nc2cc(C(F)(F)F)c[nH]c2=O)n1 | 11.68
33 | Cn1nccc1C(=O)N1CCN(C(=O)C2CC2)[C@@H]2CS(=O)(=O)C[C@@H]21 | 14.29
34 | Cc1nc(C)n(CC2CCCN2c2ncnc3sccc23)n1 (stereo unspecified) | 103.4
35 | CCc1cnc(C)nc1NCCN1CCCC(C(N)=O)C1 (stereo unspecified) | 3.304
36 | CNC(=O)[C@@H](C1CCCCC1)N1CCC[C@H]1C(=O)NC1CC1 | 10.77
37 | Cc1cccc(CC(=O)NC2CCN(C(=O)NC(C)(C)C)CC2)c1 | 5.736
38 | CN(Cc1cnn(C)c1)C(=O)c1ccc(=O)n(Cc2ccccc2)n1 | 97
39 | O=C(NCC(F)(F)F)C1CCCN(Cc2ccno2)C1 (stereo unspecified) | -13.93
40 | OC1(CN2CCOC(Cn3cccn3)C2)CCCCC1 (stereo unspecified) | 99.61
41 | CC(C(=O)NC1CC1)S(=O)(=O)Cc1nc(Cc2ccccc2)no1 (stereo unspecified) | -3.587
42 | NC(=O)COc1cccc(CN2CCCC2c2ccc[nH]2)c1 (stereo unspecified) | 11.28
43 | CN(C)CC1CN(CC(=O)N2CCc3ccccc32)CCO1 (stereo unspecified) | -2.513
44 | CC(C)COc1ccccc1CN(C)C(=O)c1cc(=O)[nH]c(=O)[nH]1 | -33.98
45 | Cc1ccnc(C(=O)N2C[C@@H]3CN(S(C)(=O)=O)CCO[C@@H]3C2)c1.O=C(O)C(F)(F)F | -16.56
46 | CN(C)Cc1cnc(C2CCN(C(=O)c3cccc(Cl)c3)C2)[nH]1 (stereo unspecified) | 128.9
47 | Cn1c(CO)nnc1CC1CCN(Cc2ccc(C#N)cc2)CC1 | 25.57
48 | Cn1c(CN2CCN(CC3CCCO3)CC2)nc2ccccc21 (stereo unspecified) | -23.45
49 | Cc1nc(C2CCCN(C(=O)c3cccc(S(C)(=O)=O)c3)C2)no1 (stereo unspecified) | 8.734
50 | Cc1noc(C)c1CNC(=O)N1CCC(CO)CC1 | -12.65
51 | C1CC(CN2CCOCC3(CCN(C4CCOCC4)C3)C2)CCO1 (stereo unspecified) | -8.937

— ChEMBL document CHEMBL3988442, “University of Dundee, Small-Polar-MMV Screening Library” (2021)
